Screen size: about 5,500 compounds; about 2,000 (36%) were called active. Roughly 18% stayed inconclusive and do not appear here. Rule as the data show it: active = normalized growth mostly below about 0.91 (no sharp cut-off); inconclusive = no clear call, values can overlap the other calls; inactive = mostly above about 0.92. The list shows a part of the results.
Experiment: chemical genetic growth profiling, strain panel (AID 1159580);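 also: tested at 20 µM; growth read once vehicle control cultures reached saturation at 30 °C; 1 = growth at the plate median or of vehicle wells; lower values mean less growth of the strain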
Details: growth OD

Measured: normalized growth

CCCC(C)C1(CC)C(=O)N=C(S)NC1=O (configuration not stated)
active: S. cerevisiae deletion strains, locus YKL085W, strain MDH1 (second series), active compounds read low 0.309 | S. cerevisiae deletion strains, locus YKL085W, strain MDH1, active compounds read low 0.309 | S. cerevisiae deletion strains, locus YKR001C, strain vps1, active compounds read low 0.0973 | S. cerevisiae deletion strains, locus YLR102C, strain apc9, active compounds read low 0.0762 | S. cerevisiae deletion strains, locus YLR268W, strain sec22, active compounds read low 0.0785 | S. cerevisiae deletion strains, locus YLR371W, strain rom2, active compounds read low 0.077 | S. cerevisiae deletion strains, locus YLR418C, strain cdc73, active compounds read low 0.0993 | S. cerevisiae deletion strains, locus YML032C, strain rad52, active compounds read low 0.789 | S. cerevisiae deletion strains, locus YML124C, strain tub3, active compounds read low 0.113 | S. cerevisiae deletion strains, locus YMR078C, strain ctf18, active compounds read low 0.124 | S. cerevisiae deletion strains, locus YMR223W, strain ubp8, active compounds read low 0.0719 | S. cerevisiae deletion strains, locus YNL250W, strain rad50, active compounds read low 0.434 | S. cerevisiae deletion strains, locus YNL271C, strain bni1, active compounds read low 0.163 | S. cerevisiae deletion strains, locus YNL298W, strain CLA4, active compounds read low 0.372 | S. cerevisiae deletion strains, locus YNL307C, strain MCK1, active compounds read low 0.0689 | S. cerevisiae deletion strains, locus YOL147C, strain pex11, active compounds read low 0.677 | S. cerevisiae deletion strains, locus YOR136W, strain idh2, active compounds read low 0.0798 | S. cerevisiae deletion strains, locus YOR184W, strain ser1, active compounds read low 0.0729 | S. cerevisiae deletion strains, locus YOR316C, strain cot1, active compounds read low 0.0718 | S. cerevisiae deletion strains, locus YPR119W, strain clb2, active compounds read low 0.101 | S. cerevisiae deletion strains, locus YPR163C, strain tif3, active compounds read low 0.0717 | S. cerevisiae deletion strains, locus YPR167C, strain met16, active compounds read low 0.0756 | S. cerevisiae deletion strains, strain wtn01, active compounds read low 0.06
inactive: S. cerevisiae deletion strains, locus YJR075W, strain HOC1, active compounds read low 1 | S. cerevisiae deletion strains, locus YKL009W, strain mrt4, active compounds read low 0.908 | S. cerevisiae deletion strains, locus YKL068W, active compounds read low 0.947 | S. cerevisiae deletion strains, locus YKL160W, strain elf1, active compounds read low 0.982 | S. cerevisiae deletion strains, locus YKL190W, strain CNB1, active compounds read low 1.02 | S. cerevisiae deletion strains, locus YKR026C, strain gcn3, active compounds read low 0.984 | S. cerevisiae deletion strains, locus YKR091W, strain srl3, active compounds read low 1.01 | S. cerevisiae deletion strains, locus YLL001W, strain dnm1, active compounds read low 0.986 | S. cerevisiae deletion strains, locus YLL026W, active compounds read low 1 | S. cerevisiae deletion strains, locus YLL041C, strain sdh2, active compounds read low 0.994 | S. cerevisiae deletion strains, locus YLR027C, strain aat2, active compounds read low 0.998 | S. cerevisiae deletion strains, locus YLR039C, strain RIC1, active compounds read low 1.06 | S. cerevisiae deletion strains, locus YLR058C, strain SHM2, active compounds read low 1 | S. cerevisiae deletion strains, locus YLR113W, strain HOG1, active compounds read low 0.98 | S. cerevisiae deletion strains, locus YLR221C, strain rsa3, active compounds read low 0.987 | S. cerevisiae deletion strains, locus YLR258W, strain gsy2, active compounds read low 1 | S. cerevisiae deletion strains, locus YLR262C, strain YPT6 (second series), active compounds read low 0.918 | S. cerevisiae deletion strains, locus YLR262C, strain YPT6, active compounds read low 1.01 | S. cerevisiae deletion strains, locus YLR320W, strain mms22, active compounds read low 0.987 | S. cerevisiae deletion strains, locus YLR330W, strain CHS5, active compounds read low 1.01 | S. cerevisiae deletion strains, locus YLR342W, strain FKS1 (second series), active compounds read low 1.04 | S. cerevisiae deletion strains, locus YLR342W, strain FKS1, active compounds read low 0.998 | S. cerevisiae deletion strains, locus YLR357W, strain rsc2, active compounds read low 0.961 | S. cerevisiae deletion strains, locus YLR370C, strain arc18, active compounds read low 0.984 | S. cerevisiae deletion strains, locus YLR384C, strain iki3, active compounds read low 1 | S. cerevisiae deletion strains, locus YML016C, strain PPZ1, active compounds read low 1 | S. cerevisiae deletion strains, locus YML120C, strain ndi1, active compounds read low 0.988 | S. cerevisiae deletion strains, locus YMR058W, strain fet3, active compounds read low 1 | S. cerevisiae deletion strains, locus YMR125W, strain sto1, active compounds read low 0.974 | S. cerevisiae deletion strains, locus YMR129W, active compounds read low 0.971 | S. cerevisiae deletion strains, locus YMR205C, strain PFK2, active compounds read low 0.97 | S. cerevisiae deletion strains, locus YMR231W, strain pep5, active compounds read low 1 | S. cerevisiae deletion strains, locus YMR263W, strain SAP30, active compounds read low 1.01 | S. cerevisiae deletion strains, locus YMR307W, strain GAS1, active compounds read low 0.992 | S. cerevisiae deletion strains, locus YNL067W, strain RPL9B, active compounds read low 1.01 | S. cerevisiae deletion strains, locus YNL071W, strain lat1, active compounds read low 1 | S. cerevisiae deletion strains, locus YNL128W, strain TEP1, active compounds read low 1 | S. cerevisiae deletion strains, locus YNL153C, strain GIM3, active compounds read low 0.999 | S. cerevisiae deletion strains, locus YNL183C, strain NPR1, active compounds read low 0.923 | S. cerevisiae deletion strains, locus YNL209W, strain ssb2, active compounds read low 0.982 | S. cerevisiae deletion strains, locus YNL233W, strain BNI4, active compounds read low 0.999 | S. cerevisiae deletion strains, locus YNL248C, strain rpa49, active compounds read low 0.988 | S. cerevisiae deletion strains, locus YNL322C, strain KRE1 (second series), active compounds read low 0.979 | S. cerevisiae deletion strains, locus YNL322C, strain KRE1, active compounds read low 1.01 | S. cerevisiae deletion strains, locus YNR049C, strain mso1, active compounds read low 0.992 | S. cerevisiae deletion strains, locus YNR052C, strain pop2, active compounds read low 1.01 | S. cerevisiae deletion strains, locus YOL006C, strain TOP1, active compounds read low 1.03 | S. cerevisiae deletion strains, locus YOL012C, strain htz1 0.212 | S. cerevisiae deletion strains, locus YOR001W, strain rrp6, active compounds read low 0.98 | S. cerevisiae deletion strains, locus YOR061W, strain CKA2, active compounds read low 1.01 | S. cerevisiae deletion strains, locus YOR069W, strain VPS5, active compounds read low 1.01 | S. cerevisiae deletion strains, locus YOR070C, strain gyp1, active compounds read low 1 | S. cerevisiae deletion strains, locus YOR080W, strain dia2, active compounds read low 0.989 | S. cerevisiae deletion strains, locus YOR083W, strain WHI5, active compounds read low 0.988 | S. cerevisiae deletion strains, locus YOR106W, strain vam3, active compounds read low 0.979 | S. cerevisiae deletion strains, locus YOR144C, strain elg1, active compounds read low 1 | S. cerevisiae deletion strains, locus YOR231W, strain MKK1, active compounds read low 0.994 | S. cerevisiae deletion strains, locus YOR265W, strain rbl2, active compounds read low 0.986 | S. cerevisiae deletion strains, locus YOR270C, strain vph1, active compounds read low 0.969 | S. cerevisiae deletion strains, locus YOR290C, strain snf2, active compounds read low 0.997 | S. cerevisiae deletion strains, locus YPL051W, strain arl3, active compounds read low 1 | S. cerevisiae deletion strains, locus YPL055C, strain LGE1, active compounds read low 1.01 | S. cerevisiae deletion strains, locus YPL078C, strain atp4, active compounds read low 0.981 | S. cerevisiae deletion strains, locus YPL106C, strain sse1, active compounds read low 0.977 | S. cerevisiae deletion strains, locus YPL240C, strain hsp82, active compounds read low 0.991 | S. cerevisiae deletion strains, locus YPL241C, strain CIN2, active compounds read low 1.02 | S. cerevisiae deletion strains, locus YPL256C, strain CLN2, active compounds read low 0.977 | S. cerevisiae deletion strains, locus YPR141C, strain kar3, active compounds read low 0.983 | S. cerevisiae strains, strain wild type, active compounds read low 1.01

From PubChem BioAssay AID1159580 (chemical genetic matrix, 2015)
